PfHsp90 set2 = growth inhibition of PfHsp90-expressing yeast, primary screen, antimalarial PfHsp90 inhibitor project, S. cerevisiae, BacTiter-Glo luminescence, single point, set 2. BacTiter-Glo ATP, 48 h; yeast lacking PDR1 and PDR3 efflux regulators. inhibition, % at 9.4 µM. 310,000 tested, 0.32% active;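 active means every replicate shows inhibition above about 80%, whatever the replicate mean, limit read from the data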
tim10-1 inh = growth inhibitors of tim10-1 mutant yeast, primary screen, luminescence, uHTS. S. cerevisiae tim10-1 ts strain growth, BacTiter-Glo, 24 h. inhibition, % at 20 µM. 330,000 tested, 2.2% active. AID 463190, 2010;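 active means inhibition of at least 40%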;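 further: mutant grown at 25 °C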
NALP3 yeast inh = NALP3 inflammasome inhibitors in reconstituted yeast, primary screen, luminescence, uHTS; Yeast reconstituted NLRP3/ASC/caspase-1, beta-gal luminescence, 24 h; inhibition, % at 10 µM; 330,000 tested, 0.39% active;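 active means inhibition of 50% or more; inactive means inhibition below 50%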
SKKanGAS inh = S. pyogenes SKKanGAS growth inhibitors in kanamycin, primary screen, streptokinase expression inhibitor project, SKKanGAS strain, BacTiter-Glo luminescence | 6 h | inhibition, % at 7.5 µM | 300,000 tested, 1.3% active | AID 1662, 2009;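 active means mean replicate score, as percent of positive control median, at least 50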;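 further: strain carries kanamycin resistance gene driven by streptokinase promoter and grows in 40 µg/ml kanamycin; loss of luminescence reflects streptokinase promoter inhibition or plain growth inhibition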
TIM10 inh = growth inhibitors of isogenic TIM10 control yeast, primary screen, counter-screen for tim10-1 yeast inhibitor project, luminescence, uHTS; S. cerevisiae TIM10 strain growth, BacTiter-Glo luminescence, 24 h; inhibition, % at 10 µM; 330,000 tested, 1.4% active; AID 463195, 2010;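 active means inhibition of 40% or more at the single tested concentration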;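 further: wild-type TIM10 isogenic control strain grown at permissive 25 °C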
tim23-1 inh = growth inhibitors of tim23-1 mutant yeast, primary screen, luminescence, uHTS. AID 463212, 2010. inhibition, % at 20 µM. 330,000 tested, 1.3% active. S. cerevisiae tim23-1 growth, BacTiter-Glo luminescence, 24 h;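 active means growth inhibition of the mutant yeast at or above 50%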;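 further: temperature-sensitive mutant grown at 25 °C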
TIM10 conf = growth inhibitors of wild-type TIM10 yeast, confirmation, counter-screen for tim10-1 synthetic lethality project, single concentration, luminescence, S. cerevisiae | shares compounds with TIM10 inh | S. cerevisiae tim10 strain growth, BacTiter-Glo luminescence, 24 h | inhibition, % at 10 µM | 4,600 tested, 63% active;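 active means inhibition of yeast growth at or above a set limit in either of two replicates at 10 µM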; further: this counterscreen used the strain with wild-type TIM10
Large screens that a line does not name were inactive (follow-up assays come after a bar, where shown). Hits are enriched below; roughly 4.5% of the tested compounds scored in any of these assays.

Cc1ccc(NC(=O)COC(=O)c2ccc(=O)n(Cc3ccccc3)n2)cc1F	none
Clc1ccc(/C=C/c2ncc3ccccn23)cc1	none (no result: PfHsp90 set2)
CCC(C)(C)C1CCc2[nH]nc(C(=O)N/N=C(\C)c3ccco3)c2C1 (configuration not stated)	TIM10 inh 45 | TIM10 conf inactive
CCOc1ccc2nc(N(Cc3ccccc3)C(=O)CCNC(C)=O)sc2c1	none
S=c1[nH]c2ccc3ccccc3c2[nH]1	none
COc1ccc(/C=C/C(=O)NCCc2c[nH]c3ccccc23)cc1OC	TIM10 inh 53 | TIM10 conf inactive
O=[N+]([O-])c1cccc(-c2ccc(/C=N/NC(=S)Nc3ccccc3)o2)c1	TIM10 inh 47.5 | TIM10 conf 47.5
Cc1c(Cl)cccc1NC(=S)NCCCN(C)C	TIM10 inh 46 | TIM10 conf inactive
O=C(c1ccccc1Cl)N(C(=O)c1ccccc1Cl)c1nccc(-c2cccs2)n1	TIM10 inh 41.8 | TIM10 conf inactive
O=C(Nc1ccccc1C(=O)N1CCN(c2cccc(Cl)c2)CC1)C1=CSCCO1	none
O=C1c2ccc3c4c(ccc(c24)C(=O)N1c1cccc(O)c1)CC3	none
CCOC(=O)Cc1csc(NC(=O)c2ccc(C)cc2)n1	none
S=C(c1cn(CCOc2ccccc2)c2ccccc12)N1CCCC1	TIM10 inh 49.6 | TIM10 conf 31.6
O=C(NCC(=O)N1CCN(Cc2ccccc2)CC1)c1cc(Cl)cc([N+](=O)[O-])c1	none (no result: SKKanGAS inh)
CC(C)NC(=S)NC(c1ccccc1)(c1ccccc1)c1ccccc1	SKKanGAS inh 81.3, TIM10 inh 45.3 | TIM10 conf 48.5
CCOC(=O)Cc1csc(NC(=O)c2ccc3c(c2)OCO3)n1	TIM10 inh 43 (no result: PfHsp90 set2) | TIM10 conf inactive
CCOC(=O)c1ccc(NC(=O)c2c(N)n(Cc3ccccc3)c(=O)[nH]c2=O)cc1	TIM10 inh 97.6 | TIM10 conf inactive
O=C(CN1CCN(C(C(=O)Nc2cc(C(F)(F)F)ccc2Cl)c2ccccc2)CC1)NC1CC1 (configuration not stated)	none (no result: tim10-1 inh, NALP3 yeast inh, SKKanGAS inh, TIM10 inh, tim23-1 inh)
CC(Oc1ccc2c(-c3ccccc3)cc(=O)oc2c1)C(=O)NCC(O)c1ccccc1 (configuration not stated)	none
CCOC(=O)Cc1csc(NC(=S)NC(=O)c2ccccc2Br)n1	TIM10 inh 42 | TIM10 conf inactive
O=C(COC(=O)c1cccc(O)c1)Nc1ccc(S(=O)(=O)N2CCOCC2)cc1	none (no result: SKKanGAS inh)
O=C(OCC(=O)c1cccc2ccccc12)c1ccc(CO)cc1	none
COc1ccc(-c2nn(-c3ccccc3)cc2/C=N/NC(=S)NC(C)C)cc1OC	TIM10 inh 47.5 | TIM10 conf 49.0
CC1=C/C(=N\NC(=S)NCCc2ccccc2)CC(C)(C)C1	SKKanGAS inh 51.6, TIM10 inh 42.8 | TIM10 conf inactive
CCOC(=O)N1CCN(S(=O)(=O)c2ccc(OC)c(Br)c2)CC1	none
CCCC(=O)NC(=S)Nc1ccc(NC(=O)c2cccs2)cc1	TIM10 inh 45 (no result: PfHsp90 set2) | TIM10 conf inactive
O=C(NNC(=S)NC1CCCCC1)c1cccc(S(=O)(=O)Nc2ccccc2Cl)c1	TIM10 inh 41 | TIM10 conf 41
Cc1ccccc1NC(=O)OCc1ccccc1	none
O=S(=O)(O)c1cccc2c(N=Nc3ccc(O)c4ncccc34)cccc12	none (no result: tim10-1 inh, NALP3 yeast inh, TIM10 inh, tim23-1 inh)
COc1cccc(/C=N/Nc2nc(-c3cccnc3)nc3ccccc23)c1	none
O=C1COc2ccc3ccccc3c21	none

Assay outcomes (PubChem BioAssay)
